# Most compounds without a hit are left out; they make up all but 6.5% or so of the library.
# Spn PMK inh – blocks S. pneumoniae phosphomevalonate kinase; purified PMK, PK/LDH-coupled NADH absorbance 340 nm; inhibition, % at 10 µM; hit rate 0.49% among 65,000; AID 539;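 active = top-ranked compounds by inhibition in the single 10 µM screen, taking a fixed number of the strongest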;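 also: 0% = full reaction with DMSO carrier and 100% = background rate without enzyme reaction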
# Spn DPM-DC inh – blocks S. pneumoniae diphosphomevalonate decarboxylase | hit rate 0.49% among 65,000 | calls only at 10 µM | purified DPM-DC, PK/LDH coupled NADH fluorescence;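 active = the 320 compounds with the highest percent inhibition in the single-dose primary screen, excluding strongly autofluorescent ones, cut at about 32% in these data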;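 also: kinetic rate of NADH fluorescence loss reporting ADP formed by the decarboxylase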
# NADH coupling – inhibitors of enzymes used to reach an NAD/NADH endpoint. coupled PK/LDH NADH assays, four targets. IC50, µM (top dose mostly 10 µM), for inactives: top-dose inhibition. hit rate 0.02% among 65,000. AID 774;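 active = single-dose screening hits from any of four coupled enzyme assays that gave an IC50 when retested across doses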;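 also: the DPM-DC format reads NADH fluorescence rather than 340 nm absorbance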
# Autofluor 339 – intrinsic fluorescence of library compounds, ex339/em460 – biochemical, MLSMR library, data from DPM-DC assay, artefact control, profiling panel. fluorescence fold increase at 10 µM. hit rate 5.5% among 65,000. compound autofluorescence, ex339/em460 nm, NADH buffer; hits give high values; 1 = no-compound wells, NADH background;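 active = at 10 µM, mean starting fluorescence two-fold or more over control wells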;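 also: signal is the first read of a kinetic run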
# Spn MK inh – inhibitors of Streptococcus pneumoniae mevalonate kinase; purified MK, PK/LDH-coupled NADH absorbance 340 nm; inhibition, % at 10 µM; hit rate 0.48% among 65,000;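 active = ranked among the strongest by inhibition in the single 10 µM screen, a fixed top-ranked set picked for dose follow-up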
# Abs 340nm – absorbance at 340 nm. fold change at 10 µM. 65,000 tested, under 10 active. compound absorbance at 340 nm, fold over control;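 active = at 10 µM dose, initial 340 nm absorbance at least 2 fold that of control wells; inactive = change under 2 fold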;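 also: initial absorbance extrapolated from kinetic A340 decline of NADH oxidation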
# Numbers without * were called inactive; i = inactive; / = no result given; + = active, no number.
SMILES,Spn PMK inh,Spn DPM-DC inh,NADH coupling,Autofluor 339,Spn MK inh,Abs 340nm
Cc1ccc(NC(=O)c2oc3ccccc3c2NC(=O)c2ccc3c(c2)OCO3)cc1,3,i,1%,2*,0,1.1
Cc1ccc(-c2cc(C(F)(F)F)c(C#N)c(SCCC#N)n2)o1,2,/,5%,3.7*,8,1.1
CCCOc1cc(C)c(S(=O)(=O)n2ccc(C)n2)cc1C,8,i,5%,1,6,1
CCOC(=O)c1nn(-c2ccccc2)c(C(=O)OCC)c1N,0,/,4%,3.8*,7,1.1
COc1ccc(C2=CC(c3ccc(F)cc3)n3nnnc3N2)cc1 (configuration not stated),0,i,0%,1.1,0,1.1
Cc1ccc2[nH]c3c(=O)n(CCN4CCNCC4)cnc3c2c1,11,i,12%,3.1*,8,1
Cc1cc(F)ccc1S(=O)(=O)Nc1ccccc1C(=O)Nc1ncn[nH]1,0,/,5%,2.3*,9,1
N#CC(C(=O)NC1CC1)c1nc2ccccc2nc1N1CCCC1 (configuration not stated),16,i,9%,1.8,0,1
CCCS(=O)(=O)c1c(S(=O)(=O)CCC)c2c3ccccc3ccn2c1C(N)=O,9,i,8%,0.99,7,1
O=C(CN1C(=O)c2ccccc2C1=O)OCN1C(=O)c2ccccc2C1=O,12,i,4%,1.1,0,0.93
c1cc(-c2nc3ccccc3o2)nc(-c2nc3ccccc3o2)c1,15,i,5%,1.2,10,0.98
O=c1oc(-c2cccs2)nc2sc3c(c12)CCCCC3,8,/,5%,2.1*,2,1
COc1ccc(-c2nc(-c3cccs3)c(-c3cccs3)[nH]2)cc1O,5,i,2%,3*,0,1.1
CCN(CC)CC(=O)Nc1c(C)cc(C)cc1C,/,/,/,1.1,8,/
CCOC(=O)NC(NC(=O)OCC)C(=O)c1ccccc1,14,i,5%,1.1,0,1
O=C(Nc1ccc(-c2nc3cccnc3s2)cc1)c1ccco1,0,/,0%,2.1*,0,1.3
CCc1ccc(CCC(=O)Nc2nnc(CC)s2)o1,0,i,4%,1.1,11,1.1
COc1ccc2nc(NC(=O)C3CCCN(S(=O)(=O)c4cccc5nsnc45)C3)sc2c1 (configuration not stated),8,i,4%,1,7,0.98
CCC1(C)Cc2nc3sc(C(=O)O)c(N)c3cc2CO1 (configuration not stated),0,i,1%,1.1,4,1.1
Brc1ccc(-c2cn3cccnc3n2)cc1,14,/,3%,3.4*,3,1
Nc1nc(N2CCN(C/C=C/c3ccccc3)CC2)nc2ccccc12,5,i,3%,1.4,10,0.97
CCC(C)n1c(SCC(=O)NC(=O)Nc2ccc3c(c2)OCCO3)nc2ccccc2c1=O (configuration not stated),5,i,4%,1.1,7,1
O=[n+]1c2c(n([O-])c3c1CCCC3)CCCCC2,4,i,6%,1.1,8,1
COc1c(Br)cc2c(C)c(C(=O)O)oc2c1Br,0,i,4%,1,43*,0.99
CCOC(=O)Cc1csc(NC(=O)CSc2ncnc3c2cnn3-c2ccc(OC)cc2)n1,12,i,9%,2.5*,11,0.99
SMILES,Spn PMK inh,Spn DPM-DC inh,NADH coupling,Autofluor 339,Spn MK inh,Abs 340nm
CCc1c(C)c2ccc(OCC(=O)OC)cc2oc1=O,6,/,2%,2.9*,8,1
Cn1nnnc1SCCOc1ccc(C#N)cc1,9,i,3%,1.1,0,1
Nc1c(S(=O)(=O)c2cccs2)c2nc3ccccc3nc2n1Cc1cccs1,12,/,8%,3.9*,4,1.1
CCN(CCCNC(=O)CN(C)S(=O)(=O)c1ccc2c(c1)CCC(=O)N2)c1cccc(C)c1,6,i,5%,1.1,8,1
O=C(CCc1nc2ccccc2c(=O)[nH]1)OCC(=O)N1CCN(S(=O)(=O)c2ccccc2)CC1,28*,i,9%,1.1,0,1
COCCn1c(=NC(=O)c2ccc3c(c2)OCO3)c(C#N)cc2c(=O)n3cccc(C)c3nc21,9,i,3%,1.3,0,1.1
c1coc(-c2nnc(-c3ccc4c(c3)OCO4)o2)c1,0,/,4%,2.2*,8,1.1
CC(C)OCCCn1c(=NC(=O)c2ccncc2)c(C#N)cc2c(=O)n3ccccc3nc21,12,/,8%,3.6*,3,1.1
COc1ccc(N(C)S(=O)(=O)c2cccc(C(=O)NC3=NCCS3)c2)cc1,7,i,6%,1.1,10,0.97
CC12CCC(=O)N1c1c(sc3nc(N4CCOCC4)c4c(c13)CCCC4)C(=O)N2 (configuration not stated),3,/,4%,2.4*,5,1.1
COC(=O)c1ccc(Cc2ccc(C(=O)OC)o2)o1,19,i,6%,0.99,0,0.99
Cc1nc2n(n1)C(c1ccccc1)C1=C(CC(c3ccco3)CC1=O)N2 (configuration not stated),0,i,0%,1.6,0,1.1
N/C(CCN1CCOCC1)=N/O,36,i,36%,1.1,52*,1.1
COc1cc(NC(=O)CN2c3cccc4cccc(c34)S2(=O)=O)cc(OC)c1OC,4,i,14%,2.6*,13,1.1
O=P1(c2ccccc2)C=Cn2c1cc1c2CCCC1 (configuration not stated),14,i,8%,1.3,3,1
O=C(NCc1ccco1)C1Cc2ccccc2CN1S(=O)(=O)c1ccccc1F (configuration not stated),6,i,2%,1.1,7,1
CCOC(=O)c1cc(-c2ccco2)nc2c1c(C)nn2CCC#N,12,/,2%,2.4*,2,1
